Experimental findings from the supplement of paper PMC9023506 are described below.

Counter-ions that a name gives are not always drawn.

The test concerns Danio rerio larvae (5 dpf). In words: optomotor response to green moving lines, difference vs DMSO (percentage points (treated minus DMSO)); higher = more of the behaviour than the DMSO vehicle control. The following applies: 10 µM; exposure time: 3 h pre-incubation + 3 h imaging. The protocol: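 5-dpf wild-type zebrafish larvae were imaged in 96-well plates. They were treated with 190 Tocris FDA-approved drugs at 10 µM (1 µl/ml DMSO) for 3 h before and 3 h during imaging at 28.5 °C, 48 larvae per drug. Automated image analysis gave % time moving and optomotor responses. Values are drug group mean minus DMSO vehicle mean (n=844), in percentage points, for 10 behaviours.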
In the case of `N#Cc1ccc(C(c2ccc(C#N)cc2)n2cncn2)cc1` [Letrozole], the “optomotor response to green moving lines” value turned out to be 6.3.
In the case of `COc1ccc(-c2ccc3cc(C(=O)O)ccc3c2)cc1C12CC3CC(CC(C3)C1)C2` [Adapalene], the “optomotor response to green moving lines” value is -2.82.
Turning to `COCCCOc1cc(C[C@@H](C[C@H](N)[C@@H](O)C[C@H](C(=O)NCC(C)(C)C(N)=O)C(C)C)C(C)C)ccc1OC` [Aliskiren hemifumarate], the “optomotor response to green moving lines” value was -4.53.
For the molecule `NS(=O)(=O)c1cc2c(cc1Cl)NC(C1CC3C=CC1C3)NS2(=O)=O` (stereo not given) [Cyclothiazide], the “optomotor response to green moving lines” value amounted to 0.907.
In the case of `Cc1nc(-c2ccc(OCC(C)C)c(C#N)c2)sc1C(=O)O` [Febuxostat] it was -4.77.
As for `CN(C)C(=N)NC(=N)N` [Metformin hydrochloride], the “optomotor response to green moving lines” value came to 7.37.
In the case of `CCCCC1=NC2(CCCC2)C(=O)N1Cc1ccc(-c2ccccc2-c2nnn[nH]2)cc1` [Irbesartan] it was -19.
In the case of `COc1cc(N)c(Cl)cc1C(=O)NC1CCN(CCCOc2ccc(F)cc2)CC1OC` (stereo not given) [Cisapride] it was 5.81.
In the case of `CC(C)C(=O)OCC(=O)[C@@]12O[C@H](C3CCCCC3)O[C@@H]1C[C@H]1[C@@H]3CCC4=CC(=O)C=C[C@]4(C)[C@H]3[C@@H](O)C[C@@]12C` [Ciclesonide] it was -7.98; in that of `CCCCCOC(=O)Nc1nc(=O)n([C@@H]2O[C@H](C)[C@@H](O)[C@H]2O)cc1F` [Capecitabine], 1.46.
As for `CN(C)CC/C=C1/c2ccccc2COc2ccc(CC(=O)O)cc21` [Olopatadine hydrochloride], the “optomotor response to green moving lines” value came out at 5.77.
In the case of `Cc1cn([C@H]2C=C[C@@H](CO)O2)c(=O)[nH]c1=O` [Stavudine] it was 1.24.
In the case of `C[C@H]1C[C@@H]2[C@H]([C@@H](O)C[C@@]3(C)[C@H]2CC[C@]3(O)C(=O)CO)[C@@]2(C)C=CC(=O)C=C12` [Methylprednisolone] it was 5.3.
In the case of `CC(C)(C(=O)O)c1ccc(C(O)CCCN2CCC(C(O)(c3ccccc3)c3ccccc3)CC2)cc1` (stereo not given) [Fexofenadine hydrochloride], the “optomotor response to green moving lines” value came to 3.69.
For the molecule `CC1=Nc2ccc(Cl)cc2S(=O)(=O)N1` [Diazoxide], the “optomotor response to green moving lines” value was determined as 7.27.
In the case of `COC(=O)C1=C(C)NC(C)=C(C(=O)OC(C)C)C1c1cccc2nonc12` (stereo not given) [Isradipine] it was -1.42; in that of `CCCN(CCC)S(=O)(=O)c1ccc(C(=O)O)cc1` [Probenecid], 10.3; in that of `CC(c1cc2ccccc2s1)N(O)C(N)=O` (stereo not given) [Zileuton], -11.3.
As to `O=C(NCC1CCCCN1)c1cc(OCC(F)(F)F)ccc1OCC(F)(F)F` (stereo not given) [Flecainide acetate], the “optomotor response to green moving lines” value amounted to 18.1.
In the case of `CC(=O)NC[C@H]1CN(c2ccc(N3CCOCC3)c(F)c2)C(=O)O1` [Linezolid] it was 5.36; in that of `CC(C)[C@H]1CC[C@H](C(=O)N[C@H](Cc2ccccc2)C(=O)O)CC1` [Nateglinide], 4.02.
For the molecule `CCc1nc(N)nc(N)c1-c1ccc(Cl)cc1` [Pyrimethamine], the “optomotor response to green moving lines” value was 6.72.
On to `OC(CNCC(O)C1CCc2cc(F)ccc2O1)C1CCc2cc(F)ccc2O1` (stereo not given) [Nebivolol hydrochloride], for which the “optomotor response to green moving lines” value is -4.67.
In the case of `CCC(C)(C)C(=O)O[C@H]1C[C@@H](C)C=C2C=C[C@H](C)[C@H](CC[C@@H]3C[C@@H](O)CC(=O)O3)[C@H]21` [Simvastatin] it was 4.17.
In the case of `COc1ccc(C[C@@H](C)NC[C@H](O)c2ccc(O)c(NC=O)c2)cc1` [Arformoterol tartrate] it was 0.317; in that of `COc1c(C)c2c(c(O)c1C/C=C(\C)CCC(=O)O)C(=O)OC2` [Mycophenolic acid], -1.15.
In the case of `O=C(O)CCCc1ccccc1` [Sodium 4-Phenylbutyrate] it was -2.96.
In the case of `CCCc1nc(C(C)(C)O)c(C(=O)O)n1Cc1ccc(-c2ccccc2-c2nnn[nH]2)cc1` [Olmesartan], the “optomotor response to green moving lines” value was -2.59.
Consider `N[C@@H]1[C@H]2CN(c3nc4c(cc3F)c(=O)c(C(=O)O)cn4-c3ccc(F)cc3F)C[C@@H]12` [Trovafloxacin mesylate], for which the “optomotor response to green moving lines” value is -4.23.
For the molecule `O=c1n(CCCN2CCN(c3cccc(Cl)c3)CC2)nc2ccccn12` [Trazodone hydrochloride], the “optomotor response to green moving lines” value turned out to be 1.17.
In the case of `CCCCCCCCc1ccc(CCC(N)(CO)CO)cc1` it was -1.15; in that of `CCOc1cc(CC(=O)N[C@@H](CC(C)C)c2ccccc2N2CCCCC2)ccc1C(=O)O` [Repaglinide], 4.27; in that of `C[C@H](Cc1cc2c(c(C(N)=O)c1)N(CCCO)CC2)NCCOc1ccccc1OCC(F)(F)F` [Silodosin], 1.5.
In the case of `CN1CCC[C@@H]1CCO[C@](C)(c1ccccc1)c1ccc(Cl)cc1` [Clemastine fumarate] it was 4.02; in that of `CNCc1ccc(-c2[nH]c3cc(F)cc4c3c2CCNC4=O)cc1` [Rucaparib camsylate], 1.55; in that of `COc1cc2nc(N3CCN(C(=O)c4ccco4)CC3)nc(N)c2cc1OC` [Prazosin hydrochloride], -10.2.
In the case of `OCCN(CCO)c1nc(N2CCCCC2)c2nc(N(CCO)CCO)nc(N3CCCCC3)c2n1` [Dipyridamole] it was 5.01.
Consider `COCCc1ccc(OCC(O)CNC(C)C)cc1` (stereo not given) [Metoprolol tartrate], for which the “optomotor response to green moving lines” value came out at 0.682.
As to `Cc1ccccc1C(=O)Nc1ccc(C(=O)N2CCCC(O)c3cc(Cl)ccc32)c(C)c1` (stereo not given) [Tolvaptan], the “optomotor response to green moving lines” value came out at 10.3.
Regarding `COc1cc2nccc(Oc3ccc(NC(=O)C4(C(=O)Nc5ccc(F)cc5)CC4)cc3)c2cc1OC`, the “optomotor response to green moving lines” value was 9.65.
